From PubChem BioAssay AID1345082 (National Center for Advancing Translational Sciences (NCATS), 2018) come the findings set out here.

In all, about 94,000 compounds went through this assay and about 4,000 (4.3%) were called active. A call without a number means that no potency is given here. About 29% were inconclusive and are not listed. Calls come from the whole dose curve; as a rule, active = well fitted inhibition curve with a large enough effect; inconclusive = small, poorly fitted or top-dose-only effect; inactive = no such curve, though single readings can be large or run the other way. Only a selection was taken, and actives are over-represented in it overall.
Potency is the fitted concentration of half-maximal effect.

The assay in a line: Cytotoxic Profiling in NIH 3T3 Cell Line of Diverse Libraries Using Quantitative High-Throughput Screening. Note: nearly all actives have a fitted effect of over 55% in size. To be noted: NIH 3T3 viability, CellTiter-Glo ATP luminescence, 48-72 h; series mostly up to 96.7 µM. The source says: Cell-based phenotypic screening is a commonly used approach to discover biological pathways, novel drug targets, chemical probes and high-quality hit-to-lead molecules. Many hits identified from high-throughput screening campaign are ruled out through a series of follow-up potency, selectivity/specificity, and cytotoxicity assays. Prioritization of molecules with little or no cytotoxicity for a more in-depth downstream evaluation influence the future direction of projects, so cytotoxicity profiling of the screening libraries at early stage is essential for increasing the likelihood of candidate success. In this study, we analyzed results from a cell-based cytotoxicity screening campaign, comprising nearly 10,000 compounds in NCATS annotated libraries, and over 100,000 compounds in a diversity library, evaluated in four normal cell lines (HEK 293, NIH 3T3, CRL-7250 and HaCat) and a cancer cell line (KB 3-1, a HeLa subline) with overall screening outcomes, hit rates, pan-activity and selectivity. For the annotated library, we also examined the primary targets and mechanistic pathways regularly associated with cell death. To our knowledge, this is the first study to use high-throughput screening to profile large libraries for cytotoxicity assessment in both normal and cancer cell lines. In summary, the results generated here constitutes a valuable resource for the scientific community and provides insight on identifying cytotoxic compounds with particular mechanisms of action, and prioritizing compounds with suitable cytotoxicity profile for further evaluation.
NIH 3T3 cells were seeded into white 1536-well plates using a Multidrop Combi peristaltic dispenser (ThermoFisher, Waltham, MA) at a density of 400 cells/well in 5 uL of medium respectively. A pintool (Kalypsys) was used to transfer 23 nL of compound solution to the 1536-well assay plates. After 48 or 72 hr incubation at 37 degree Celsius, 5% CO2 and 95% humidity, 2.5 uL of CellTiter-Glo (Promega) was dispensed into each well using a dispenser (Aspect Automation, St. Paul, MN) with solenoid valves (Lee Valves, Westbrook CT). Plates were left at room temperature for 10 min before imaging the ATP-coupled luminescence using a ViewLux microplate imager (PerkinElmer, Waltham, MA).
A general note: ATP-based viability assays read luminescence as a measure of living cells.
On to `COc1ncccc1CNC[C@H]1COCc2nc3cc(C(F)(F)F)ccc3n21`, for which the Potency result is “inactive”.

As for `CC(C)NC(=O)N1CCN(CCCn2nc3n(c2=O)CCCC3)CC1`, the Potency entry was “inactive”.

For `CCn1c(=O)c2ccnn2c2ccc(C(=O)NCc3ccc(N4CCOCC4)cc3)cc21`, the Potency result was “inactive”.

Regarding `O=C(N[C@@H]1CN(c2ncccn2)C[C@H]1CO)c1ccco1`, the Potency entry was “inactive”.

As for `Cc1nn(-c2ccc(C(C)C)cc2)c(C)c1[C@@H]1C=C[C@@H](NC(=O)Nc2ccccc2)C1`, the Potency is 50.1 µM (active).

For the compound `COc1cccc(NC(=O)Cn2c(=O)n(-c3ccc(F)cc3)c(=O)c3c2cc(C)n3C)c1`, the Potency result was “inactive”.

Turning to `O=[S+]([O-])(c1ccccc1)N1CCCC2(CC(c3ccccn3)=NO2)C1` (stereo unspecified), the Potency entry is “inactive”.

Turning to `O=C(c1ccnc(-c2nnc3ccc(N4CCOCC4)nn23)c1)N1CCCCC1`, the Potency was 20 µM (active).

Consider `COCCc1noc(C2Cc3ccccc3N2C(=O)NCc2ccco2)n1` (stereo unspecified), for which the Potency result is “inactive”.

In the case of `O=C(NC[C@H]1O[C@H](Cc2cc(-c3ccccc3)on2)CC[C@@H]1O)C1CCC1`, the Potency entry was “inactive”.

For the compound `CC(C)Cc1ccc(CN2CCC3(CC2)Cc2ccccc2CNC3=O)cc1`, the Potency was 25.1 µM (active).

With `Cc1cccc(-c2cc(C3CCN(S(=O)(=O)c4cccc(C#N)c4)CC3)[nH]n2)c1`, the Potency was 5.01 µM (active).

For `COCc1cc(C[C@@H]2CC[C@H](O)[C@@H](CN(C)C)O2)no1`, the Potency result was “inactive”.

As to `COc1ccccc1C(=O)NCc1ccnc2[nH]ccc12`, the Potency entry is “inactive”.

As for `O=C(Nc1cccnc1)c1ccc2c(c1)OCCN(Cc1ncccn1)C2`, the Potency entry was “inactive”.

In the case of `Nc1nc(CCCNC(=O)C2NCCc3[nH]cnc32)cs1` (stereo unspecified), the Potency result is “inactive”.

Regarding `COc1ccc(C(C)NC(=O)CN2C(=O)C(c3ccccc3)=NC2(C)C)cc1` (stereo unspecified), the Potency entry is “inactive”.

Regarding `Cc1ccc(C2Cn3nnc(C(=O)N4CCC(C(=O)NCc5cccnc5)CC4)c3CO2)cc1` (stereo unspecified), the Potency result was “inactive”.

For `CC(C)N1CC2(C1)C(=O)N(Cc1cccc(Cl)c1)C(=O)[C@@H]1C[C@@H](O)CN12`, the Potency entry was “inactive”.

Consider `O=C(NCc1cccc(C(F)(F)F)c1)c1nn(CCOc2ccccc2)c2c1CNCC2`, for which the Potency is 15.8 µM (active).

For the compound `Cc1nc2scc(CC(=O)NC(C)C)n2c(=O)c1-c1cc(C)n(-c2cccc(Cl)c2)n1`, the Potency entry is “inactive”.

In the case of `Cc1cc(C)cc(-c2ccc(CN3CCCC(NC(=O)c4ccccc4)C3)cc2)c1` (stereo unspecified), the Potency was 22.4 µM (active).

As to `CC1=C[C@@H](CNC(=O)CC2(CC(=O)O)CCCC2)[C@H](C(C)C)C[C@H]1Cc1nc2c(C)cccc2[nH]1`, the Potency result is “inactive”.

Turning to `Cn1c(=O)n([C@H]2CCCN(C(=O)C3CC=CC3)C2)c2ncccc21`, the Potency entry was “inactive”.

As to `CC(=O)N1CCCN(C(=O)C2CCCCN2Cc2ccc(-c3ccsc3)cc2)CC1` (stereo unspecified), the Potency result was “inactive”.

Turning to `COc1ccccc1N1CCN(C(=O)C[C@@H]2C[C@@H](C(C)C)[C@H](CO)C=C2C)CC1`, the Potency is 100 µM (active).

Take `Cc1cnc(CCNC(=O)c2ccco2)n1C1CCC1`: the Potency result is “inactive”.

Consider `O=C(NC1CCCN(Cc2ccc(-c3cncnc3)cc2)C1)c1ccccc1` (stereo unspecified), for which the Potency entry was “inactive”.

In the case of `COc1ccc(CNC(=O)CC[C@@H]2CNC(=O)[C@@H]3C[C@H](NC(=O)Nc4ccsc4)CN23)cc1`, the Potency entry is “inactive”.

Turning to `COc1ccc(F)cc1-c1ccc(CN2CCC(NC(=O)c3ccccc3)C2)cc1` (stereo unspecified), the Potency was 35.5 µM (active).

For the compound `CCNc1cc(N2CCC(CCC(=O)Nc3ccc(C)cc3C)CC2)ncn1`, the Potency entry was “inactive”.

On to `COc1cccc(CCC(=O)N2CCCC2c2nc(C3CCOCC3)no2)c1` (stereo unspecified), for which the Potency result is “inactive”.

On to `O=C(Nc1cccc(Cl)c1)C1CN(c2ccccc2)C(=O)N1` (stereo unspecified), for which the Potency result is “inactive”.

For the compound `Cc1cccc(C(=O)N2C[C@@H](COc3ccccc3)[C@H](C(N)=O)C2)c1`, the Potency entry is “inactive”.

Regarding `CNC(=O)[C@@H]1CN(C(=O)c2cccc(OC)c2)C[C@H]1COC`, the Potency result is “inactive”.

With `COc1cc(F)ccc1-c1ccc(COc2ccc3c(cnn3CCC(=O)O)c2)cc1`, the Potency entry was “inactive”.

`COc1ccccc1CNC(=O)CN1CC[C@](C)(O)[C@@H](O)C1`: the Potency entry is “inactive”.

For `COCC(=O)Nc1nc2c(s1)C[C@@H]1[C@](C)(CO)[C@H](O)CC[C@@]1(C)[C@@H]2CC(=O)NCCN1CCOCC1`, the Potency result was “inactive”.

For `CC(C)(C)n1nnnc1C1CC2(CCOCC2)C(=O)N1Cc1ccc(F)cc1` (stereo unspecified), the Potency result is “inactive”.

Turning to `COc1ccc(CNC(=O)c2cccc3c2CCN3C(=O)c2ccc(F)cc2)cc1OC`, the Potency is 39.8 µM (active).

Consider `CCn1ccc(C(=O)NC2CCCN(c3cc(-c4ccc(F)cc4)[nH]n3)C2)n1` (stereo unspecified), for which the Potency entry is “inactive”.

In the case of `CC(C)c1ccc(N2C(=O)N[C@@H]3CCN(C(=O)c4ccc(C(C)(C)C)cc4)[C@@H]3C2=O)cc1`, the Potency was 70.8 µM (active).

As to `Cc1nc(CCNc2nccc(-c3cccnc3)n2)nc2c1CCCC2`, the Potency result is “inactive”.

On to `O=C1CCN(C2CCCC2)CCOCCN1`, for which the Potency result is “inactive”.

As to `CCCNC(=O)N1CCC(Cn2c(C)cnc2-c2cccnc2)CC1`, the Potency entry is “inactive”.

For the compound `O=C1CC(c2ccccc2)N(Cc2ccncc2)CCCN(Cc2cccnc2)CCN1` (stereo unspecified), the Potency entry was “inactive”.

In the case of `COCC1CN(C)CC12CCN(C(=O)C1CCOCC1)CC2` (stereo unspecified), the Potency result was “inactive”.

Turning to `COc1cccc(NC(=O)c2ccc3c(c2)NC(C)(COc2ccccc2)CO3)c1` (stereo unspecified), the Potency is 39.8 µM (active).

Take `CCN1CC2(CCN(Cc3c(OC)ccc(F)c3F)CC2)OC1=O`: the Potency result was “inactive”.

Turning to `COc1ccc(-c2ccc3ncc(Nc4ccc(C(F)(F)F)cc4)n3n2)cn1`, the Potency is 79.4 µM (active).

In the case of `CC(=O)NC1CC2(CCN(C(=O)Cc3c[nH]c4ccccc34)CC2)c2ccccc21` (stereo unspecified), the Potency result is “inactive”.

On to `O=C(NCC1CCOCC1)C1COc2ccccc2O1` (stereo unspecified), for which the Potency entry was “inactive”.

Turning to `CC(=O)N1CC2(CCN(Cc3ncc[nH]3)CC2)CC1C(=O)O` (stereo unspecified), the Potency result is “inactive”.

As for `Cc1cc(N)n(CC(=O)N[C@@H]2COCC[C@@H]2OCc2c(C)noc2C)n1`, the Potency result was “inactive”.

For `O=C(c1cccs1)N1CCOCC2(CN(Cc3cc(F)cc(F)c3)C2)C1`, the Potency result is “inactive”.

For `COc1ccc(CN[C@@H]2CCC[C@@H](C(=O)NCc3cc(C)on3)CC(=O)N(C)C2)cn1`, the Potency entry is “inactive”.

Turning to `COCCC1(NC(=O)C2CCOCC2)CCN(C(=O)C2COc3ccccc3O2)CC1` (stereo unspecified), the Potency entry was “inactive”.

In the case of `O=C(c1ccccc1F)N1CCCC2(C1)C(=NC1CCCCC1)NC(=O)N2c1cc(F)cc(F)c1` (stereo unspecified), the Potency result is “inactive”.

Take `CN(Cc1nccn1C)C(=O)c1cc(CN2CCC(Cc3ccccc3)CC2)on1`: the Potency result is “inactive”.

Regarding `CC(=O)N1CCCC1C(=O)N1CCC(c2ccccc2)CC1` (stereo unspecified), the Potency entry was “inactive”.

Take `Cc1ccc(-c2cccc(CN3CCCC3C(=O)NCc3ccc(C(F)(F)F)cc3)c2)cc1Cl` (stereo unspecified): the Potency is 31.6 µM (active).

Consider `COCc1cccc(-c2n[nH]c3c2CC(=O)N(c2ccccc2)C3)c1`, for which the Potency entry was “inactive”.

For `COc1ccc(CCC(=O)N2CCCC3(CC2)CN(C)C(=O)O3)cc1OC` (stereo unspecified), the Potency entry was “inactive”.

Turning to `O=C(NC1CCOC1)c1ccc2oc(-c3ccc(C(F)(F)F)cc3)nc2c1` (stereo unspecified), the Potency entry was “inactive”.

For `COc1ccc(-c2cc(N3CCN(C(=O)c4ccncc4)CC3)n[nH]2)cc1`, the Potency result is “inactive”.

On to `CN(c1ccccc1)c1cc(=O)c2ccnc(-c3ccc(CO)cc3)c2o1`, for which the Potency is 8.91 µM (active).
